# Source: the antibiotic and cytotoxicity screens of Wong et al. (2023)
# About 3,300 (8.5%) of roughly 39,000 compounds were called active. For the sample, actives were picked, then their nearest neighbours and some compounds at random.
# System: HepG2
# Experiment: cytotoxicity call (relative viability < 0.9)
# Conditions: 10 µM
row,SMILES,cytotoxicity call
1,C[C@@H]1CCCCO[C@@H](CN(C)C(=O)C2CCCCC2)[C@@H](C)CN([C@@H](C)CO)C(=O)c2cc(NC(=O)c3ccccc3)ccc2O1,inactive
2,C[C@H](CO)N1C[C@H](C)[C@H](CN(C)C(=O)NC2CCCCC2)Oc2c(NC(=O)Nc3ccc(C(F)(F)F)cc3)cccc2C1=O,active
3,Cc1noc(C)c1NC(=O)Nc1ccc2c(c1)C(=O)N([C@H](C)CO)C[C@H](C)[C@H](CN(C)S(C)(=O)=O)O2,inactive
4,C[C@@H]1CN([C@@H](C)CO)C(=O)c2cc(NS(=O)(=O)c3cn(C)cn3)ccc2O[C@H]1CN(C)S(=O)(=O)c1cccs1,active
5,CC(/C=C/C(=O)NO)=C\c1ccccc1OCc1cn(CC(=O)N2CCN(c3ccccc3)CC2)nn1,inactive
6,Cc1noc(C)c1S(=O)(=O)Nc1ccc2c(c1)C(=O)N([C@H](C)CO)C[C@H](C)[C@@H](CN(C)S(C)(=O)=O)OCCCC[C@@H](C)O2,inactive
7,COc1ccc(NC(=O)Nc2ccc3c(c2)[C@@H]2C[C@H](CC(=O)N4CCN(C)CC4)O[C@@H](CO)[C@@H]2O3)cc1,inactive
8,COc1ccc(C#Cc2ccc3c(c2)[C@]2(C(=O)N3)[C@H](c3ccccc3OCCO)N3[C@H](c4ccccc4)[C@H](c4ccccc4)OC(=O)[C@H]3[C@@H]2C(=O)N2CCN(c3ncccn3)CC2)cc1,active
9,C[C@H]1CN([C@@H](C)CO)C(=O)Cc2cc(NC(=O)c3ccncc3)ccc2O[C@H]1CN(C)S(=O)(=O)c1ccc(Cl)cc1,inactive
10,C[C@H](CO)N1C[C@H](C)[C@H](CN(C)Cc2ccc(C(F)(F)F)cc2)Oc2ccc(NC(=O)Nc3ccccc3)cc2CC1=O,inactive
11,C[C@H]1CN([C@@H](C)CO)C(=O)Cc2cc(NC(=O)CCC(F)(F)F)ccc2O[C@@H]1CN(C)C(=O)Nc1cccc2ccccc12,inactive
12,Cl.Cl.OCCN1CCN(CCCN2c3ccccc3Sc3ccc(C(F)(F)F)cc32)CC1,active
13,NC(=O)[C@H]1C[C@@H]2C=C[C@H]1C2,inactive
14,COc1ccc(S(=O)(=O)N(C)C[C@@H]2Oc3cc(-c4ccccc4OC)ccc3S(=O)(=O)N([C@@H](C)CO)C[C@@H]2C)cc1,inactive
15,CN(C)Cc1cn(CC[C@H]2CC[C@H](NS(=O)(=O)c3ccccc3)[C@H](CO)O2)nn1,inactive
16,C[C@H](CO)N1C[C@H](C)[C@@H](CN(C)Cc2ccccn2)Oc2ncc(C#Cc3cccc(F)c3)cc2C1=O,inactive
17,C[C@@H]1CCCCO[C@@H](CN(C)Cc2ccc(C(F)(F)F)cc2)[C@H](C)CN([C@@H](C)CO)C(=O)c2cc(NC(=O)Nc3ccc4c(c3)OCO4)ccc2O1,active
18,C[C@@H]1CCCCO[C@@H](CN(C)CC2CC2)[C@@H](C)CN([C@H](C)CO)C(=O)c2cc(NC(=O)Nc3ccc4c(c3)OCO4)ccc2O1,inactive
19,COc1ccc(NC(=O)Nc2ccc3c(c2)CC(=O)N([C@H](C)CO)C[C@@H](C)[C@H](CN(C)Cc2ccc(C(F)(F)F)cc2)O3)cc1,inactive
20,CC(C)NC(=O)Nc1ccc2c(c1)CC(=O)N([C@H](C)CO)C[C@H](C)[C@H](CN(C)S(=O)(=O)c1ccc(F)cc1)O2,inactive
21,O=C(C[C@@H]1C[C@H]2c3cc(NC(=O)NC4CCCC4)ccc3O[C@H]2[C@H](CO)O1)NCCN1CCCCC1,inactive
22,COC(=O)[C@@H](Cc1ccccc1)N[C@H](/C=C/C1CC1)[C@@H](O)CCn1cc(-c2ccc(C(=O)NO)cc2)nn1,active

row,SMILES,cytotoxicity call
1,Cc1ccc(S(=O)(=O)Nc2cccc3c2O[C@H](CN(C)Cc2ccc(Oc4ccccc4)cc2)[C@@H](C)CN([C@@H](C)CO)C3=O)cc1,inactive
2,COc1ccc(S(=O)(=O)Nc2cccc3c2O[C@H](CN(C)S(=O)(=O)c2ccc(OC)cc2)[C@H](C)CN([C@H](C)CO)C3=O)cc1,inactive
3,C[C@@H]1CCCCO[C@@H](CN(C)C(=O)Cc2ccccc2)[C@H](C)CN([C@@H](C)CO)C(=O)c2cc(NC(=O)Nc3ccc(C(F)(F)F)cc3)ccc2O1,inactive
4,C[C@@H]1CCCCO[C@@H](CN(C)Cc2ccc3c(c2)OCO3)[C@@H](C)CN([C@@H](C)CO)C(=O)c2cc(NS(=O)(=O)c3ccc(F)cc3)ccc2O1,active
5,N=C(N)NCCCC[C@@H]1NC(=O)CCSSC[C@@H](C(N)=O)NC(=O)[C@@H]2CCCN2C(=O)[C@H](Cc2c[nH]c3ccccc23)NC(=O)[C@H](CC(=O)O)NC(=O)CNC1=O,inactive
6,O=C1CN(/N=C/c2ccc([N+](=O)[O-])o2)C(=O)N1,active
7,C[C@H]1CN([C@@H](C)CO)C(=O)CCCn2cc(nn2)CO[C@H]1CN(C)S(=O)(=O)c1ccc(-c2ccccc2)cc1,inactive
8,COc1ccc(S(=O)(=O)Nc2ccc3c(c2)C(=O)N([C@@H](C)CO)C[C@@H](C)[C@H](CN(C)C(=O)c2ccccc2)OCCCC[C@H](C)O3)cc1,inactive
9,C[C@H]1CCCCO[C@H](CN(C)C(=O)Nc2ccc(F)cc2)[C@@H](C)CN([C@@H](C)CO)C(=O)c2cc(NS(=O)(=O)c3ccc(F)cc3)ccc2O1,active
10,C[C@H]1CN([C@@H](C)CO)C(=O)c2cc(C#Cc3ccc(F)cc3)cnc2O[C@@H]1CN(C)Cc1ccccn1,inactive
11,C[C@@H]1O[C@@H](O)[C@H](O)[C@H](O)[C@H]1O,inactive
12,C[C@H](CO)N1C[C@H](C)[C@@H](CN(C)Cc2cccc(F)c2)OCc2ccccc2-c2c(n(C)c3ccccc23)C1=O,inactive
13,C=CC[C@H](CC(=O)NCCO)C(=O)NC[C@@H](OC(=O)[C@@H](CC=C)CC(=O)OC(C)(C)C)c1ccccc1,inactive
14,C[C@H]1[C@H]([Si](C)(C)F)[C@@H](CCO)O[C@]12C(=O)N(Cc1cccc(N3C(=O)c4ccccc4Oc4ccccc43)c1)c1ccccc12,inactive
15,C[C@@H]1CN([C@H](C)CO)C(=O)Cc2cc(NS(=O)(=O)c3ccccc3)ccc2O[C@H]1CN(C)Cc1ccc(Cl)c(Cl)c1,active
16,COc1ccc(S(=O)(=O)N(C)C[C@@H]2Oc3ncc(-c4ccccc4)cc3C(=O)N([C@H](C)CO)C[C@@H]2C)cc1,inactive
17,C=CCC[C@@H](Cc1ccc(F)cc1)C(=O)OC[C@H](Cc1c[nH]c2ccccc12)NC(=O)[C@@H](CC=C)CC(=O)N[C@@H](CO)Cc1ccccc1,active
18,CN1CCN(C(=O)C[C@H]2CC[C@H]3[C@@H](COC[C@H](O)CN3C(=O)C3CCCC3)O2)CC1,inactive
19,C[C@@H]1CN([C@@H](C)CO)C(=O)c2cc(NS(=O)(=O)c3cccs3)ccc2O[C@@H](C)CCCCO[C@@H]1CN(C)C(=O)NC1CCCCC1,inactive
20,C[C@@H]1CCCCO[C@@H](CN(C)Cc2ccc(C(F)(F)F)cc2)[C@H](C)CN([C@@H](C)CO)C(=O)c2cc(NS(=O)(=O)c3ccc(Cl)cc3)ccc2O1,active
21,O=C(C[C@H]1CC[C@H]2[C@@H](COC[C@@H](O)CN2C(=O)c2ccc3c(c2)OCO3)O1)NC1Cc2ccccc2C1,inactive
22,Cc1noc(C)c1NC(=O)Nc1cccc2c1O[C@@H](CN(C)C(=O)Nc1ccc(C(F)(F)F)cc1)[C@@H](C)CN([C@H](C)CO)C2=O,inactive

row,SMILES,cytotoxicity call
1,O=C(NCCN1CCOCC1)[C@@H]1c2ccccc2C(=O)N(C2Cc3ccccc3C2)[C@H]1c1ccc(CO)cc1,inactive
2,C[C@@H]1CCCCO[C@H](CN(C)C(=O)c2ccccc2)[C@@H](C)CN([C@H](C)CO)C(=O)c2cc(NC(=O)Cc3ccccc3)ccc2O1,inactive
3,COc1ccc(NC(=O)Nc2ccc3c(c2)C(=O)N([C@H](C)CO)C[C@@H](C)[C@@H](CN(C)Cc2ccc(Cl)c(Cl)c2)O3)cc1,inactive
4,CC(C)C[C@@H](N)C(=O)N[C@H]1C(=O)N[C@@H](CC(N)=O)C(=O)N[C@H]2C(=O)N[C@H]3C(=O)N[C@H](C(=O)N[C@H](C(=O)O)c4cc(O)cc(O)c4-c4cc3ccc4O)[C@H](O)c3ccc(c(Cl)c3)Oc3cc2cc(c3O[C@@H]2O[C@H](CO)[C@@H](O)[C@H](O)[C@H]2O[C@H]2C[C@](C)(N)[C@H](O)[C@H](C)O2)Oc2ccc(cc2Cl)[C@H]1O,inactive
5,C[C@@H]1CCCCO[C@@H](CN(C)S(=O)(=O)c2cccs2)[C@@H](C)CN([C@H](C)CO)C(=O)c2cc(NC(=O)Nc3ccc(C(F)(F)F)cc3)ccc2O1,inactive
6,COC(=O)c1[nH]c(C(=O)OC)c(O)c1O,inactive
7,C[C@@H]1CN([C@H](C)CO)C(=O)c2cc(NC(=O)Cc3ccccc3)ccc2O[C@@H](C)CCCCO[C@H]1CN(C)C(=O)Nc1ccccc1,active
8,C[C@H]1CN([C@@H](C)CO)C(=O)Cc2cc(NC(=O)C3CC3)ccc2O[C@H]1CN(C)S(=O)(=O)c1ccc(Cl)cc1,active
9,CN1CCN(C(=O)C[C@H]2C=C[C@@H](NC(=O)Cc3ccccn3)[C@@H](CO)O2)CC1,inactive
10,O=C(CCCCCNC(=O)OCc1ccc(CO[C@H]2C[C@@H](c3ccccc3)C=C(C(=O)N3CCN(Cc4ccccc4)CC3)O2)cc1)NO,inactive
11,C[C@@H]1CN([C@H](C)CO)C(=O)c2cc(NS(=O)(=O)c3ccc(Cl)cc3)ccc2O[C@H]1CN(C)C(=O)Nc1ccc(C(F)(F)F)cc1,inactive
12,C[C@@H]1CCCCO[C@@H](CN(C)C(=O)Nc2ccc(C(F)(F)F)cc2)[C@@H](C)CN([C@H](C)CO)C(=O)c2cc(NC(=O)CCC(F)(F)F)ccc2O1,inactive
13,Cc1noc(C)c1S(=O)(=O)N(C)C[C@H]1OCCCC[C@@H](C)Oc2ccc(NC(=O)Nc3ccc(F)cc3)cc2C(=O)N([C@H](C)CO)C[C@@H]1C,inactive
14,C[C@@H]1CN([C@H](C)CO)S(=O)(=O)c2ccc(-c3cncnc3)cc2O[C@@H]1CN(C)C(=O)Cc1cccnc1,inactive
15,CC(C)N1C[C@H](C)[C@@H](CN(C)Cc2ccc(Oc3ccccc3)cc2)Oc2c(NC(=O)c3ccccn3)cccc2C1=O,inactive
16,NC(=O)CCCCC(N)=O,inactive
17,O=C(C[C@@H]1C[C@@H]2c3cc(NC(=O)c4ccc5c(c4)OCO5)ccc3O[C@@H]2[C@H](CO)O1)NCc1ccccn1,inactive
18,C[C@@H]1CN([C@@H](C)CO)C(=O)Cc2cc(NC(=O)C3CC3)ccc2O[C@H]1CN(C)C(=O)Nc1ccccc1,inactive
19,NS(=O)(=O)c1ccc(Cl)cc1[N+](=O)[O-],inactive
20,CC12CCC(O)CC1=CCC1C2CCC2(C)C(c3cccnc3)=CCC12 (stereo not drawn),inactive
